Assay results taken from the supplement of paper PMC10681739.

Each sequence was assayed against T1, ETS1 (UniProt P14921) (assay: ETS1 binding intensity (PBM fluorescence), ETS1 alone (arbitrary fluorescence units); higher = stronger binding). Settings: ETS1 concentration 1 nM; RUNX1 concentration 0 nM.
T1 sequence: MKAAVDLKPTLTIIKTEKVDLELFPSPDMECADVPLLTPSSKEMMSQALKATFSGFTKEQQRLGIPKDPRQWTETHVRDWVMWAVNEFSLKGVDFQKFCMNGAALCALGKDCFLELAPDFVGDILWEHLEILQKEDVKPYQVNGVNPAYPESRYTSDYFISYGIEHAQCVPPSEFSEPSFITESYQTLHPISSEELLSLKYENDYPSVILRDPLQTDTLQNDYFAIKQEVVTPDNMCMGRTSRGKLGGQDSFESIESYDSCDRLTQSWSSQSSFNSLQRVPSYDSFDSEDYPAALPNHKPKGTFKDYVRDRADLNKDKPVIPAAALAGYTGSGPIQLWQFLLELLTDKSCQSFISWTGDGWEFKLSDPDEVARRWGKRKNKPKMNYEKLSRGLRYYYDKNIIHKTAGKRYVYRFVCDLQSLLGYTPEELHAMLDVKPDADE
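Wherever RUNX1 binding intensity (PBM fluorescence), RUNX1 alone is given: Full-length recombinant human RUNX1 bound to double-stranded 36-bp genomic probes on a high-density microarray, scored as Alexa488 fluorescence per spot via anti-RUNX1 antibody, median of four replicate spots.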

Sequence | ETS1 binding intensity
CCCACCCAGGAAGCCGTCCTAACCACAACAGCCCTC | 514
GAGCCACCGGAAACGGAGCTGCGGCCGCGCCCCGCC | 5340
CCACCCTCCGTCCGGCCGCGACCGCGAGGAGGAAGA | 948
TTATTTCCTCTTTTTTTTTTTTTTTTTGGTTTTGCT | 483
CCTCGGTTCGGAAACGGCGAAAGCAAACCGCAAGGA | 478
GAGGGTTGCTGGGGGGAAGTGTGGTAAATCTTTTCC | 458
GACCACTTCCTTTCTGTGTTTTGTGGTTTCACAACT | 555
GCCACCTCTTCCTGTGTTGCAAACCACAGGTCCACC | 805
GACCAGGCGAGAGGATGTGGGTATGAGGGAGGAGCT | 819
TTTTCTTTCCTAGGAAGTGGTTGCTGGGTTCTGAGG | 785
AGTGTCCGCCGCTTCCTGGTTGCGGGTCAGCGCCCA | 629
AGCTAAACCCAGTTCCGGTGCTGTGGGGAGCTCAGA | 858
GGTCAGGTGGGCGTTTCCTGTGGGCGTCTCCAACTC | 1240
CCGGCAGGAAGTTAGCATGGGCGGACCACACGGGGG | 1400
CCCCTCAGCTTCCGGGTGCTGCGGCCGCGGCCGAGA | 646
GAGTGACTGCTAACGGATGTGTGGTTTCTTTAGTTT | 2000
TGTCTCATTTCCTGTAGGTAACAGGCACCACAATAG | 1550
CATGGGACCCGGAAGTGTGTGGTAAAGCGCCGGGGC | 3590
TACATAGGCGGAAGTGGCCTGCGGGCGCCGGAGTTG | 3980

The sequences below were run against RUNX1 (UniProt Q01196) (assay: RUNX1 binding intensity (PBM fluorescence), RUNX1 alone (arbitrary fluorescence units); higher = stronger binding). Settings: RUNX1 concentration 2 nM; ETS1 concentration 0 nM.
Description: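 Cooperative gcPBM on 36-bp genomic probes with neighbouring ETS1 and RUNX1 sites. Recombinant human RUNX1 (2 nM) was incubated alone or with ETS1 (25 nM) and detected with anti-RUNX1 antibody plus Alexa488 secondary. Values are medians over 4 replicate spots; the RUNX1+ETS1 data were normalised to the RUNX1-only data. The probes sit in constant array flanks that are not printed.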

RUNX1, sequence (Q01196 whole entry): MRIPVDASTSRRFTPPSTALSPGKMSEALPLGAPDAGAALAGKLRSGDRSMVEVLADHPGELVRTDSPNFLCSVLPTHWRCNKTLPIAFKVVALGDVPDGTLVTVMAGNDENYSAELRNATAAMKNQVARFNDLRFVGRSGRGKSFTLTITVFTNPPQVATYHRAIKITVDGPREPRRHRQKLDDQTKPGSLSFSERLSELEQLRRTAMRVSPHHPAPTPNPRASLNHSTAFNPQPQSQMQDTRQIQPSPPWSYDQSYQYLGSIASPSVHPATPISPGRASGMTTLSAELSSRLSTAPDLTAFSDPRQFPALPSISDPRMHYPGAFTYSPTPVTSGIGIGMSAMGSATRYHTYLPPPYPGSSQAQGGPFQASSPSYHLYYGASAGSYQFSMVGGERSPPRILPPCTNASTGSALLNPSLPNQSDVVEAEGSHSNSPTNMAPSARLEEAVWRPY

Sequence | RUNX1 binding intensity
GCGGCTGAGAACACAGGATGTGGCTTTTGGCAGATG | 674
TATGTCTGACTTCCGCTCGTGGTTTCCATCTTAGCC | 895
CTGCGTTTCCTCTGAGTTTTGCATGTTGAGGTTGGA | 877
TGGAAGAGGGCAGGAAGTGTTGTGGTCACTCCCACC | 856
TCAGAGACTTCCGCTCAGCAGCAGCTGCGGCCAGGC | 671
GAGAAAAGAGACTGAGGATGTGGTTTGGGGTGTGGG | 844
CAGGGTGGAAACAGGAAGAGAAACCACACTTAACCT | 845
GATGGGCGAGTCAGGAAACCACAGCTCTGAGGGTGG | 950
TGGAAGCGGCTTCCGGGGTGAATGCGGTTGGATCGT | 1030
AGAGCAACAGGATGCAAATAACCACAAGCAAGAATA | 1160
CATGTGCTTCCGGCTTGATCTGTGGTTATTCTGGTT | 1270
AGACGGTAGGCCAGGAAACCGCAGGCCCCTGCCGGG | 6110
GCACTACATTTCCCAGCTTTCCTCGCGGTAAAGAGA | 1270
CACCGGAAAAGGCAAGCGCGGCCGCGCGGTTGGCGC | 745
GCGGAGGGAAGCGGAAATACTTGCGGTGGGGGCGAC | 898
AGCGCGCCGCCGACCGGATGCGGGAACTGGGCTCGG | 715
CCGCGCACCCGGAACTACCTCCCGACCCGCATCCCC | 1290
GAAACAATTTCCTGTACCTCTGTGGTAAAAATGATA | 945
AAGAGGAAGTCCCAAATTGCTTTTTAACCACCAACA | 849
GAAGTCACTCAGGGAGGAAACCACAGGGCCGGTCCG | 880

Sequence | RUNX1 binding intensity
AGGGACTTCCGGTGACCAGAGCACTAGCGCCGCAAA | 768
CCCACCCAGGAAGCCGTCCTAACCACAACAGCCCTC | 4100
GAGCCACCGGAAACGGAGCTGCGGCCGCGCCCCGCC | 747
CCACCCTCCGTCCGGCCGCGACCGCGAGGAGGAAGA | 841
TTATTTCCTCTTTTTTTTTTTTTTTTTGGTTTTGCT | 1960
CCTCGGTTCGGAAACGGCGAAAGCAAACCGCAAGGA | 2260
GAGGGTTGCTGGGGGGAAGTGTGGTAAATCTTTTCC | 938
GACCACTTCCTTTCTGTGTTTTGTGGTTTCACAACT | 2430
GCCACCTCTTCCTGTGTTGCAAACCACAGGTCCACC | 1600
GACCAGGCGAGAGGATGTGGGTATGAGGGAGGAGCT | 835
TTTTCTTTCCTAGGAAGTGGTTGCTGGGTTCTGAGG | 831
AGTGTCCGCCGCTTCCTGGTTGCGGGTCAGCGCCCA | 824
AGCTAAACCCAGTTCCGGTGCTGTGGGGAGCTCAGA | 741
GGTCAGGTGGGCGTTTCCTGTGGGCGTCTCCAACTC | 770
CCGGCAGGAAGTTAGCATGGGCGGACCACACGGGGG | 1470
CCCCTCAGCTTCCGGGTGCTGCGGCCGCGGCCGAGA | 827
GAGTGACTGCTAACGGATGTGTGGTTTCTTTAGTTT | 926
TGTCTCATTTCCTGTAGGTAACAGGCACCACAATAG | 968
CATGGGACCCGGAAGTGTGTGGTAAAGCGCCGGGGC | 896
TACATAGGCGGAAGTGGCCTGCGGGCGCCGGAGTTG | 714

Each sequence was assayed against T1, ETS1 (assay: ETS1 binding intensity (PBM fluorescence) in presence of RUNX1, normalised to ETS1-only experiment (arbitrary fluorescence units); higher = stronger binding). Settings: ETS1 concentration 1 nM; RUNX1 concentration 25 nM.

Sequence | ETS1 binding intensity
GCGGCTGAGAACACAGGATGTGGCTTTTGGCAGATG | 12800
TATGTCTGACTTCCGCTCGTGGTTTCCATCTTAGCC | 5230
CTGCGTTTCCTCTGAGTTTTGCATGTTGAGGTTGGA | 382
TGGAAGAGGGCAGGAAGTGTTGTGGTCACTCCCACC | 28900
TCAGAGACTTCCGCTCAGCAGCAGCTGCGGCCAGGC | 1330
GAGAAAAGAGACTGAGGATGTGGTTTGGGGTGTGGG | 6260
CAGGGTGGAAACAGGAAGAGAAACCACACTTAACCT | 7190
GATGGGCGAGTCAGGAAACCACAGCTCTGAGGGTGG | 1190
TGGAAGCGGCTTCCGGGGTGAATGCGGTTGGATCGT | 3990
AGAGCAACAGGATGCAAATAACCACAAGCAAGAATA | 4180
CATGTGCTTCCGGCTTGATCTGTGGTTATTCTGGTT | 2980
AGACGGTAGGCCAGGAAACCGCAGGCCCCTGCCGGG | 3730
GCACTACATTTCCCAGCTTTCCTCGCGGTAAAGAGA | 429
CACCGGAAAAGGCAAGCGCGGCCGCGCGGTTGGCGC | 1090
GCGGAGGGAAGCGGAAATACTTGCGGTGGGGGCGAC | 19400
AGCGCGCCGCCGACCGGATGCGGGAACTGGGCTCGG | 19400
CCGCGCACCCGGAACTACCTCCCGACCCGCATCCCC | 592
GAAACAATTTCCTGTACCTCTGTGGTAAAAATGATA | 1650
AAGAGGAAGTCCCAAATTGCTTTTTAACCACCAACA | 874
GAAGTCACTCAGGGAGGAAACCACAGGGCCGGTCCG | 1270

Sequence | ETS1 binding intensity
AGGGACTTCCGGTGACCAGAGCACTAGCGCCGCAAA | 1990
CCCACCCAGGAAGCCGTCCTAACCACAACAGCCCTC | 2580
GAGCCACCGGAAACGGAGCTGCGGCCGCGCCCCGCC | 7820
CCACCCTCCGTCCGGCCGCGACCGCGAGGAGGAAGA | 1060
TTATTTCCTCTTTTTTTTTTTTTTTTTGGTTTTGCT | 440
CCTCGGTTCGGAAACGGCGAAAGCAAACCGCAAGGA | 3890
GAGGGTTGCTGGGGGGAAGTGTGGTAAATCTTTTCC | 475
GACCACTTCCTTTCTGTGTTTTGTGGTTTCACAACT | 1650
GCCACCTCTTCCTGTGTTGCAAACCACAGGTCCACC | 1320
GACCAGGCGAGAGGATGTGGGTATGAGGGAGGAGCT | 1640
TTTTCTTTCCTAGGAAGTGGTTGCTGGGTTCTGAGG | 721
AGTGTCCGCCGCTTCCTGGTTGCGGGTCAGCGCCCA | 704
AGCTAAACCCAGTTCCGGTGCTGTGGGGAGCTCAGA | 908
GGTCAGGTGGGCGTTTCCTGTGGGCGTCTCCAACTC | 1230
CCGGCAGGAAGTTAGCATGGGCGGACCACACGGGGG | 1530
CCCCTCAGCTTCCGGGTGCTGCGGCCGCGGCCGAGA | 999
GAGTGACTGCTAACGGATGTGTGGTTTCTTTAGTTT | 6590
TGTCTCATTTCCTGTAGGTAACAGGCACCACAATAG | 1470
CATGGGACCCGGAAGTGTGTGGTAAAGCGCCGGGGC | 9470
TACATAGGCGGAAGTGGCCTGCGGGCGCCGGAGTTG | 9480
